Screening data deposited in PubChem BioAssay by Small Molecule Screening Facility, UW Madison.
Many of the other results were omitted from the sample, so hits are more common in it than they were.
RMI-FANCM inh – RMI-FANCM interaction inhibition; Fluorescence polarization, RMI core complex with F-MM2 peptide; active compounds read low; hit rate 0.58% among 70,000; FP signal (polarization) at 33 µM; in the data active means FP signal below about 40
* hit, by the source's call.

SMILES	RMI-FANCM inh
COc1ccc(C)cc1S(=O)(=O)N1CCN(c2ccc(-c3ccncc3)nn2)CC1	67
CCOC(=O)c1ccc(N=Cc2cc(Cl)cc(Cl)c2O)cc1	24*
COc1ccccc1-c1nnc(Nc2nc3ccc(F)cc3s2)o1	29*
O=C(Nc1cc2c(ccc3ccccc32)oc1=O)c1cccc([N+](=O)[O-])c1	61
O=C(Nc1ccc(S(=O)(=O)N2CCOCC2)cc1)c1cccc(F)c1	59
N#CC1=C(N)OC(c2cccs2)=C(C#N)C1c1cccs1 (stereo not given)	54
COc1ccc(C=Nc2ccc(NC(=O)CCC(=O)O)cc2)c(OC)c1	60
Cc1nccc(-c2cccc(N/N=C(/C#N)S(=O)(=O)c3ccccn3)c2)n1	54
N#Cc1c(N=Cc2cc(Br)cc(Br)c2O)sc2c1CCCC2	53
CC(C)c1cc(C(C)C)c(Sc2c(-c3ccccc3)nc3sccn23)c(C(C)C)c1	59
O=S(=O)(N=Cc1cc(Br)ccc1O)c1ccccc1	21*
O=C1CS/C(=C\C(=O)N2CCOCC2)N1	52
COC(=O)c1c(NC(=O)CN2CCCCCC2)sc2c1CCCC2	73
O=C(Nc1cccc2c1C(=O)c1ccccc1C2=O)c1ccc([N+](=O)[O-])cc1	53
Cc1c(C)c2c(c(C)c1O)CC[C@@](C)(CCC[C@H](C)CCC[C@H](C)CCCC(C)C)O2	62
Cc1cccc(NC(=O)C(=O)NCC(c2ccc3c(c2)CCCN3C)N(C)C)c1 (stereo not given)	63
CC1(C)CC2C1CCC1(C)OC2(C)CCC1O (stereo not given)	-8*
COc1ccc(C(=O)Nc2cccc(-c3ccc4nnc(-c5cccs5)n4n3)c2)cc1	67
Cc1ccc2nc(NC(=O)CCCn3nc(-c4ccc(Cl)cc4)ccc3=O)sc2c1	80
Clc1cccnn1	-3*
COc1ccc(C(=O)CSc2cc(C)c(C#N)c3nc4ccccc4n23)cc1OC	30*
OCCN=Cc1cc(Cl)cc(Cl)c1O	36
O=C(Nc1nc(-c2ccccn2)cs1)c1ccc2ncsc2c1	84
O=C(Cc1csc(Nc2ccc(OC(F)(F)F)cc2)n1)NCc1ccccn1	-3*
Oc1c(Cl)cc(Cl)cc1C=Nc1ccc(N2CCOCC2)cc1	50
SMILES	RMI-FANCM inh
CCCCCCCCCCCCCCCC[N+](C)(C)C	34*
COc1ccc(N=Nc2cc(C)c(O)c(CN3CCCCC3)c2)cc1	70
N#CCCSc1ccccc1N=Cc1cc(Cl)cc(Cl)c1O	33*
Cc1cc(-c2nnc(NC(=O)c3cccc(Oc4ccccc4)c3)o2)nn1C	70
O=C(Nc1ccc(Cl)cc1)c1cc(-c2ccccn2)nc2ccccc12	79
O=C(Cn1ccn(-c2ccc(F)cc2)c(=O)c1=O)Nc1cccc(Cl)c1	54
CN(CC(=O)Nc1ccc(C(F)(F)F)cc1)S(=O)(=O)c1cccc2cnccc12	57
Cc1[nH]c2ccccc2c1C(c1ccc(OC(F)F)cc1)c1c(C)[nH]c2ccccc12	36
CCC(=O)Nc1ccc(S(=O)(=O)NCCCc2ccc(N(C)C)cc2)cc1	71
COC(=O)c1ccccc1NS(=O)(=O)c1cccc2cccnc12	61
O=[N+]([O-])c1ccc(NC2CCCCC2)c([N+](=O)[O-])c1	58
Cc1cc(C(=O)Nc2nnc(-c3ccc(S(C)(=O)=O)cc3)o2)no1	63
CCOC(=O)c1[nH]c2c(c1C)C(=O)CCC2	59
COc1cc(Cl)cc(CNC(C)C(=O)O)c1O (stereo not given)	41
O=C(NCCOc1ccc2c(c1)OCO2)c1cccs1	60
O=C(O)c1cccc(Nc2nc3ccccc3nc2NS(=O)(=O)c2ccc(F)cc2)c1	58
COc1ccc(SCC(=O)Nc2c3c(nn2C)CCC3)cc1	63
O=C(CCCn1nc(-c2cccs2)ccc1=O)NCc1ccc(Cl)cc1	68
Cc1cc(NC(=O)C(=O)NCCc2ccc3c(c2)CCCN3C)no1	54
O=C(O)c1cccc2cccc(C(=O)O)c12	53
CCc1ccc(-c2ccc(SCC(=O)Nc3ccc(Cl)c(Cl)c3)nn2)cc1	57
Cc1cc(C)n(-c2ccc(N3CCN(C(=O)c4ccc(F)cc4Cl)CC3)nn2)n1	55
O=C(Nc1nc2c(s1)CCc1ccccc1-2)c1nc2ccccc2s1	58
CC(=O)N1CCN(c2ccc(C(F)(F)F)cc2[N+](=O)[O-])CC1	56
Cc1ccc(CSc2nc3c(c(=O)[nH]2)C(c2ccc4c(c2)OCO4)C2=C(CCCC2=O)N3)cc1 (stereo not given)	61
SMILES	RMI-FANCM inh
Cc1c(O)ccc2c(CN3CCCCC3)cc(=O)oc12	18*
COc1cccc(CSc2nc(CC(=O)NC3CCCC3)cc(=O)[nH]2)c1	50
COc1ccc(S(=O)(=O)N=C2C=C(Nc3cccc(C)c3)C(=O)c3ccccc32)cc1	13*
Cc1ccccc1-c1ccc(N2CCN(C(=O)CC(C)C)CC2)nn1	70
CN(C)c1ccc(C(CNC(=O)c2cccs2)N2CCN(c3ccccc3)CC2)cc1 (stereo not given)	57
Cc1ccc(-n2ncc3c(C4CC4)nn(CC(=O)Nc4ccccc4F)c(=O)c32)cc1C	105
C=CCOC(=O)C(C#N)c1nc2ccccc2nc1N1CCN(c2ccccc2)CC1 (stereo not given)	29*
COc1cccc(NC(=O)CSc2ncnc3sc(C)c(-c4ccc(Cl)cc4)c23)c1	80
O=C(Cc1csc(SCc2ccc(Br)cc2)n1)NC1CCCC1	66
